Measurements as given in PubChem BioAssay (NCI).
About 79,000 compounds went through this panel and 15% of them were active in at least one assay; those are over-represented in the sample as a whole. Unmarked numbers belong to inactive results. Activity calls are given as the source filed them. Cut-off read from the data, not from the text of the source: active = growth inhibition above about 70%; inactive = the rest.

Tests used:
[1] = NCI Yeast Anticancer Drug Screen. Data for the rad50 strain (AID 155);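 note: 0% = growth of vehicle-only cultures of the same strain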; conditions: S. cerevisiae rad50 strain growth inhibition; at 50.0 µM; stronger effect = higher value
Procedure, shortened: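 Readout: growth inhibition relative to vehicle-treated cultures. Compound exposure was carried out in a genetically defined yeast strain deficient in DNA damage repair.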

[2] = NCI Yeast Anticancer Drug Screen. Data for the mec2-1 strain (AID 157); conditions: S. cerevisiae mec2-1 strain, at 50.0 µM, stronger effect = higher value
Procedure, shortened: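 Growth inhibition is read against vehicle-treated controls after compound exposure of the mec2-1 yeast strain, which is defective in DNA damage repair or cell cycle control.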

[3] = NCI Yeast Anticancer Drug Screen. Data for the sgs1 mgt1 strain (AID 161);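 note: 0% = growth of cultures given vehicle only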; conditions: S. cerevisiae sgs1 mgt1 strain, at 50.0 µM, stronger effect = higher value
Procedure, shortened: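 Growth of a repair-deficient yeast mutant was monitored after compound treatment and expressed as inhibition relative to vehicle-treated cultures.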

[4] = NCI Yeast Anticancer Drug Screen. Data for the cln2 rad14 strain (AID 165);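 note: 0% = growth equal to vehicle treated cultures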; conditions: S. cerevisiae cln2 rad14 strain, at 50.0 µM, stronger effect = higher value
Procedure, shortened: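 Growth inhibition, relative to vehicle-treated controls, is the read-out. The test organism is a yeast strain with defined genetic alterations, cln2 rad14.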

[5] = NCI Yeast Anticancer Drug Screen. Data for the bub3 strain (AID 167); conditions: S. cerevisiae bub3 mutant strain, at 50.0 µM, stronger effect = higher value
Procedure, shortened: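 Readout: yeast growth inhibition, expressed relative to vehicle-only wells. The test organism is a mutant strain from a panel with lesions in DNA repair or checkpoint genes.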

[6] = NCI Yeast Anticancer Drug Screen. Data for the mlh1 rad18 strain (AID 175); conditions: S. cerevisiae mlh1 rad18 strain growth inhibition; at 50.0 µM; stronger effect = higher value
Procedure, shortened: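 Cells of a genetically altered yeast strain, deficient in DNA damage repair, were treated with compound. Their growth was then compared with that of vehicle-treated cultures to give inhibition.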

SMILES	growth inhibition [1]	growth inhibition [2]	growth inhibition [3]	growth inhibition [4]	growth inhibition [5]	growth inhibition [6]
CCOC(=O)c1c(C)c(C)n2c1NC(=O)C2	-4.5%	-4.6%	-37.5%	-36.8%	-30.6%	-13.9%
COC(=O)Cc1[nH]c(C(=O)OC)c(C)c1C(=O)OC	-6.7%	-7.45%	-3.15%	-21.1%	-6.95%	-2.2%
C#CCOC(=O)c1ccccc1O	15.2%	2.8%	17.4%	13.4%	16.9%	12.2%
CS(=O)(=O)OC1CCCS(=O)(=O)c2ccccc21 (configuration not stated)	-12.9%	-12.8%	3.65%	-46.9%	-1%	-6.45%
CCC12CCCN(Cc3ccccc3)C1c1c([nH]c3ccccc13)C(C(=O)OC)C2 (configuration not stated)	11.8%	-2.25%	17.6%	13.7%	-0.25%	2.3%
O=C1CCC(=O)C(C(=O)CCC(=O)Nc2cccc(Cl)c2)C1 (configuration not stated)	-20.6%	-6.5%	-11.7%	19.8%	11.9%	-4.9%
Nc1n[nH]c(=S)s1	6.8%	-12.1%	7.35%	-8.7%	-12.3%	3.55%
CC(=O)Nc1cc(Cl)c(Oc2ccccc2)cc1[N+](=O)[O-]	19.2%	27.9%	27.7%	33%	52%	14.6%
CN=[N+]([O-])c1ccccc1	1.75%	17.9%	4.35%	15.2%	10.9%	1.6%
CCCCOC(=O)NC(C)=O	-14.1%	-18.9%	-15.2%	-11.6%	-1.55%	-16.1%
CC(c1ccccc1)C1OCCO1 (configuration not stated)	-7.45%	-27.4%	-15.8%	-30.8%	-28.2%	28.7%
CNC(=O)OCc1c(COC(=O)NC)c(-c2ccc(S(=O)(=O)c3ccccc3)cc2)n(C)c1C	-5.85%	-3.85%	-1.95%	-2.7%	-16.4%	-42.6%
CC(C)(C)NC(=O)NCC1CCCC1NC(=O)NC(C)(C)C (configuration not stated)	1.45%	-4.95%	3.65%	-5.45%	7.35%	-10.4%
O=C(/C=C/c1ccccc1)c1ccc(O)cc1O	-27.3%	-13.2%	14.8%	-27.1%	1.65%	2.1%
CCCCCC(=O)c1ccc2[nH]c3c(C)cc([N+](=O)[O-])c(C)c3c2c1	3.65%	-35.6%	-34.6%	-2.8%	-17.2%	-10.3%
O=C(NCCN1CCCC1)Nc1ccccc1Cl	4.6%	27.2%	-0.8%	-10.1%	34.1%	0.15%
CC1(C)O[C@@H]2C[C@H]3[C@@H]4C[C@H](F)C5=CC(=O)C=C[C@]5(C)[C@@]4(F)[C@@H](O)C[C@]3(C)[C@]2(C(=O)CO)O1	-1.8%	-25.6%	0.25%	-4.75%	-57.8%	-8.35%
Cc1nn(C(=O)c2ccncc2)c2c1C(c1ccccc1[N+](=O)[O-])SC(N)=N2 (configuration not stated)	21.4%	6.15%	40.1%	26.1%	43.6%	18.9%
N#CCc1ccccc1C(C#N)C(=O)CCC(=O)C(C#N)c1ccccc1CC#N (configuration not stated)	45.6%	26.1%	22.6%	-28.4%	6.75%	44.7%
COC(=O)C(C#N)(CCc1ccc([N+](=O)[O-])cc1)CCc1ccc([N+](=O)[O-])cc1	14.8%	-4.25%	3%	-6.7%	5.6%	25.9%
COc1cccc(/C=C2\CCC(C)(CN(C)C)C2=O)c1 (configuration not stated)	32.9%	9.1%	38.9%	29.2%	13.2%	29.9%

SMILES	growth inhibition [1]	growth inhibition [2]	growth inhibition [3]	growth inhibition [4]	growth inhibition [5]	growth inhibition [6]
COc1nc(NC2OCC(O)C(O)C2O)c(Br)c(=O)n1C (configuration not stated)	4.9%	-10.4%	14.2%	11.8%	17.5%	13%
Cc1[nH]c2ccc(-c3ccccc3)cc2c1CC(=O)OC(C)C	97% (active)	98.5% (active)	98.2% (active)	97.8% (active)	98.2% (active)	98% (active)
COc1ccc(/C=N/N=C/c2ccc(OC)cc2)cc1	22.3%	0.7%	-14.1%	-34.5%	-19.8%	17.8%
O=C(Cc1ccccc1C(=O)O)c1ccccc1	-16.6%	-18.6%	-23.6%	-24.4%	-25.1%	-13.3%
Nc1cc(N)nc(S(=O)O)n1	18.9%	2.85%	16.1%	10.7%	19.8%	35.9%
COc1cccc(/C=C\C#N)c1	-23.1%	-1.3%	-45%	-7.05%	-26.9%	-22.1%
COc1ccc(CCN2C(=O)C(=O)N(C(C)C)C2=O)cc1OC	7.9%	1.6%	13%	16.4%	4.85%	14.7%
O=C1c2ccccc2C(=O)N1OCc1csc(-c2ccccc2)n1	5.5%	6.25%	-4.2%	5.25%	0.95%	27.4%
CCOC(=O)C1=C(C)N(NC(=O)Nc2ccccc2)C2(N)N(NC(=O)Nc3ccccc3)C(C)=C(C(=O)OCC)C12C(=O)OCC (configuration not stated)	-28.1%	-44.5%	-42%	-20.7%	-7.6%	-15.8%
O=S(=O)(Cl)c1ccc(I)cc1	-5.2%	-21.2%	-12.3%	22.4%	-2.2%	-20.6%
O=C1NC(c2ccccc2)C1N(Cc1ccccc1)Cc1ccccc1 (configuration not stated)	21.3%	0.55%	22.2%	11.4%	12.8%	9.8%
O=C(O)C(Cl)C(Cl)c1ccc(Cl)cc1 (configuration not stated)	-2.6%	7.15%	6.15%	-57.3%	11.9%	6.6%
CCS(=O)(=O)Nc1ccc(NS(=O)(=O)CC)cc1	39.7%	11.3%	29.1%	16.5%	17.9%	25.4%
CN(C)c1nc2ccccc2[nH]1	2.6%	-4.25%	11.9%	-1.35%	-4.85%	-2%
COc1ccc(N=Nc2c(C)c(C#N)c(=S)n(C3OC(CO)C(O)C(O)C3O)c2-c2ccccc2)cc1 (configuration not stated)	0.55%	2.85%	20.1%	10.7%	11.8%	23.9%
CNC(=O)NC(C)(C)CCCCC(C)(C)NC(=O)NC	0.5%	17.3%	28.3%	-16.9%	-4.65%	19.8%
CCOc1ccc(NC(=O)Oc2ccc(-c3ccccc3)cc2)cc1	15.8%	33.5%	24.4%	-12%	56.7%	48.1%
COC(=O)c1c2c(cc3c1CC1(Cc4cc5c(cc4C1)CCCC5)C3)CCCC2	-6.3%	-16.4%	-21.9%	12.3%	-5.8%	7.35%
O=C(O)C1C=CCC2C(O)C=CC(=O)C12 (configuration not stated)	-5.95%	-31.2%	-1.05%	-2.4%	-11%	-5.9%
CC(=O)OCCN(C)C	3.4%	-1.85%	-16%	8.5%	-19.4%	-10.4%
CCN(CC)CCOC(=O)c1ccc(N=NC2Sc3nc4ccccc4n3C2=O)cc1 (configuration not stated)	27.9%	20.2%	15.9%	14.4%	6.8%	27.8%
